Experimental data taken from PubChem BioAssay AID504727 (Broad Institute, 2011).
Calls of active or inactive are those of the source.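 The calls were made as follows: active = fitted half-maximal concentration AC50 at or below ten times the highest valid tested dose, with signal falling as DNA is displaced (actives reach about 34 µM in these data); inconclusive = flat fit at moderate signal loss, or poor fit quality; inactive = the rest, including signal rising instead of falling.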

assay: DNA intercalators displacing acridine orange, dose response, artefact control for KSHV LANA DNA-binding inhibitor project, biochemical, fluorescence polarization, cherry-picked samples, set 2 (AID 504727); conditions: AC50: Acridine orange-DNA displacement; series mostly up to 35 µM

Row | SMILES | AC50
1 | COc1cccc(C2CC(=O)Nc3cc4c(cc32)CCC4)c1 (stereo not drawn) | inactive
2 | CCN(CC)CCCNc1ccc2ncn3c4ccc(O)cc4c(=O)c1c23 | 6.91 µM (active)
3 | O=C(O)c1cccc(-n2cccc2/C=C/[N+](=O)[O-])c1 | inactive
4 | O=c1[nH]c2c(s1)C=Nc1ccccc1N2 | 6.39 µM (active)
5 | COc1ccc(CC(=O)O/N=C(\N)c2ccc(OC)cc2)cc1 | inactive
6 | C=CC1=C(C(=O)O)N2C(=O)[C@@H](NC(=O)/C(=N/OCC(=O)O)c3csc(N)n3)[C@H]2SC1 | inactive
7 | Cn1c2ccccc2c2cnn(CC(=O)Nc3cccc(F)c3)c(=O)c21 | inactive
8 | Cc1cc(-c2nnc(SCC(=O)Nc3ccccc3)n2C)no1 | inactive
9 | Oc1[nH]c2ccccc2c1N=Nc1ccccc1F | inactive
10 | COc1ccc(C)cc1NC(=O)C(OC(=O)c1cnccn1)c1ccccc1 (stereo not drawn) | inactive
11 | COc1ccc(C(C)=O)cc1CN(C)C | inactive
12 | COc1ccc(/C=C/C(=O)NC(=S)Nc2ccc(S(N)(=O)=O)cc2)cc1 | inactive
13 | CCC(=O)Nc1cccc(C(=O)/C=C/c2ccccc2)c1 | inactive
14 | CCN(CC(=O)Nc1ccc(OC)cc1)C(=O)c1cc([N+](=O)[O-])ccc1N1CCOCC1 | inactive
15 | Cc1ccc2c(c1)nnn2C1CCN(C(=O)c2cccs2)CC1 | inactive
16 | Oc1ccc2ccc3cccc[n+]3c2c1 | 1.42 µM (active)
17 | COc1cc(CN2CC(=O)N(c3cc(Cl)ccc3C)C2=S)cc(OC)c1OC | inactive
18 | Cc1cccc(COc2ccc(/C=N/NC(=O)c3nnn(-c4nonc4N)c3COc3ccc(F)cc3)cc2)c1 | inactive
19 | O=C(CCN1C(=O)/C(=C/c2ccco2)SC1=S)Nc1ccc(C(=O)O)c(O)c1 | inactive

Row | SMILES | AC50
20 | Cc1ccc(N=Nc2c(O)[nH]c3ccc(F)cc23)cc1 | inactive
21 | N#CCCN(CCC#N)C(=O)C1c2ccccc2Oc2ccccc21 | inactive
22 | NNc1nc2sc3c(c2c(=O)n1C1CCCCC1)CCN(Cc1ccccc1)C3 | inactive
23 | COc1ccc(-c2cc(C(=O)N(C)CCc3ccc(OC)c(OC)c3)c3ccccc3n2)cc1 | inactive
24 | CCN(CC)CCN1C(=O)c2cccc3cc(N)cc(c23)C1=O | 17 µM (active)
25 | Cn1c(=O)c2c(nc(N/N=C/c3ccc(OC(=O)c4ccco4)cc3)n2Cc2ccc(F)cc2)n(C)c1=O | inactive
26 | COc1c2c(nc3occc13)C(CCC(C)(C)O)(OC)C(O)CC2 (stereo not drawn) | inactive
27 | CS(=O)(=O)c1cccc(C(=O)Oc2ccccc2)c1 | inactive
28 | O=C(O)C1C2C=CC(CC2)C1C(=O)O (stereo not drawn) | inactive
29 | O=C(COc1cccc(F)c1)Nc1nc(-c2cccnc2)cs1 | inactive
30 | CC(=O)OCCCn1c(C)[n+](C)c2cc(Cl)c(Cl)cc21 | inactive
31 | Cc1n[nH]c(C)c1N1C(=O)c2cccc3c(N4CCCCCC4)ccc(c23)C1=O | 33.6 µM (active)
32 | COc1ccc(-c2cnc3n2CCCCC3)cc1 | inactive
33 | O=S(=O)(O)c1cc(Cl)cc(N=Nc2ccc(O)cc2O)c1O | inactive
34 | CSc1n[nH]c(=O)n1-c1cccc(Cl)c1 | inactive
35 | CCN(C(=O)COC(=O)c1nc2nc(C)cc(C)n2n1)C1CCCCC1 | inactive
36 | CN(C)CCNc1ccc2ncn3c4ccc(O)cc4c(=O)c1c23 | 8.68 µM (active)
37 | CCN(CC)C(=S)SC1CCCCN(C(=O)c2ccccc2)C1=O (stereo not drawn) | inactive
38 | COc1ccc(CCNC(=O)CNC(=O)Cn2ccc3ccccc3c2=O)cc1OC | inactive
